Laboratory results: PubChem BioAssay AID1502 (Sanford-Burnham Center for Chemical Genomics, 2009)
The other results are listed elsewhere or left out. Unmarked numbers belong to inactive results. Active and inactive are the calls of the source. Cut-off read from the data, not from the text of the source: active = inhibition above about 40%; inactive = the rest.

Biological target: Runt-related transcription factor 1 (Homo sapiens) + Core-binding factor subunit beta (Homo sapiens) (UniProt Q01196+Q13951)
Experiment: Runt domain/CBFb interaction disruptors – biochemical, TR-FRET (AID 1502)
Conditions: TR-FRET RUNX1 Runt domain-CBFb binding; at 20 µM; hits give high values

Chain of Runt-related transcription factor 1 (Homo sapiens) + Core-binding factor subunit beta (Homo sapiens) (Q01196 whole entry, looked up, the tested form may be a part): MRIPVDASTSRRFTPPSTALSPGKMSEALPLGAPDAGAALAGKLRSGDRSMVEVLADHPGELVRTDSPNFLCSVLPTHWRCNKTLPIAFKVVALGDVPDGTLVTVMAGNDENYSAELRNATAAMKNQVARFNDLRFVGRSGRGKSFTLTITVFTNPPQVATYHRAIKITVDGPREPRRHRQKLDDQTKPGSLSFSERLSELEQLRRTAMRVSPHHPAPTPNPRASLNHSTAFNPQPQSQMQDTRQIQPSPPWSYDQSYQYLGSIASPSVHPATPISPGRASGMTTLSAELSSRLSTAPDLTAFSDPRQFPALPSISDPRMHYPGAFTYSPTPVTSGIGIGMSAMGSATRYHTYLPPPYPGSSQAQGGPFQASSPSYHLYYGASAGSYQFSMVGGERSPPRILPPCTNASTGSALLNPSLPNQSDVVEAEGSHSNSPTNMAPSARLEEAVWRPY
Chain of Runt-related transcription factor 1 (Homo sapiens) + Core-binding factor subunit beta (Homo sapiens) (Q13951 whole entry, looked up, the tested form may be a part): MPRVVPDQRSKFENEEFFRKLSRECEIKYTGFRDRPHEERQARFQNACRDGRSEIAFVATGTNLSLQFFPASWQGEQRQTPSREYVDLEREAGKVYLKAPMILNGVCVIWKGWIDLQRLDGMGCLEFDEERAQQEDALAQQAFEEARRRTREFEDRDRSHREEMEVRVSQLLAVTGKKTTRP

SMILES	inhibition
CCOC(=O)c1cc2c(=O)n3ccccc3nc2n(CC(C)C)c1=NC(=O)c1c(-c2c(F)cccc2Cl)noc1C	-8.1%
CCN1/C(=C/C(=S)Nc2ccccc2)Sc2ccccc21	-2.1%
Cc1ccc(-c2cn3cc([N+](=O)[O-])ccc3n2)cc1	-11.5%
COc1cccc2sc(Nc3nc(C)c(C(C)=O)s3)nc12	0.6%
O=c1[nH]c2ccccc2n2c(-c3ccccc3)nnc12	66.7% (active)
CCN1C(=O)/C(=C2/Sc3ccccc3N2CCCS(=O)(=O)O)SC1=S	10.7%
O=C1c2ccccc2C(Nc2ccc3c(c2)OCCO3)N1Cc1ccco1 (configuration not stated)	2%
Cc1cc(F)ccc1S(=O)(=O)Nc1ncnc2scc(-c3ccc(F)cc3)c12	-13.5%
CC(C)Cn1c(CCC(=O)O)ccc1-c1cccs1	17%
Brc1ccc(CSc2ccc(-c3ccco3)nn2)cc1	73.7% (active)
COCC(C)OC(=O)c1c(N)n(CCCN2CCOCC2)c2nc3ccccc3nc12 (configuration not stated)	53.2% (active)
Cc1cc(C)c2c3c(sc2n1)C(c1ccccc1)C(C#N)=C(N)O3 (configuration not stated)	1.6%
N#CC1=C(N)Oc2cc(O)ccc2C1C1CCCCC1 (configuration not stated)	-0.9%
CCOc1cccc(/C=N/N2C(=O)CSC2=S)c1O	77.6% (active)
CCCN1C2=C(C(=O)CCC2)C(c2ccc(O)c(Br)c2)C2=C1CCCC2=O	29.9%
CCCS(=O)(=O)N1CCCC(C(=O)NCc2ccco2)C1 (configuration not stated)	2.1%
COc1ccc(C2C(C#N)=C(N)Oc3cc(N)ccc32)cc1OC (configuration not stated)	-6.8%
COc1c(O)ccc2c1CN1CCc3cc4c(cc3C1C2)OCO4 (configuration not stated)	20.3%
N#Cc1c(N)n(CCOC(=O)c2ccc(Cl)cc2)c2nc3ccccc3nc12	4%
OCCN1CCN(C(=S)c2ccc(-c3ccccc3)cc2)CC1	15.5%
O=c1cc(CN2CCN(S(=O)(=O)/C=C/c3ccccc3)CC2)c2ccc(O)cc2o1	34.5%
CC(C)(C)OC(=O)c1c(N)n(CCCN2CCCC2=O)c2nc3ccccc3nc12	34.4%
COC(=O)Cn1c2ccc(C)cc2c2nc(C)sc21	24.5%
CCC(=O)Nc1c(S(=O)(=O)c2ccccc2)c2nc3ccccc3nc2n1Cc1ccccc1	62.4% (active)
CC(=O)Oc1ccc2c(C)c(CC(C)O)c(=O)oc2c1 (configuration not stated)	14%
CC(C)Oc1ccc(/C=C(\NC(=O)/C=C/c2ccco2)C(=O)NCCc2nc3ccccc3[nH]2)cc1	-3.3%
Cc1cccc(-n2c(N)c(C(=O)N3CCN(C)CC3)sc2=S)c1	18.2%
